From PubChem BioAssay (NCATS)
Records with an inconclusive call do not appear. Calls of active or inactive are those of the source. Unless noted, calls come from the whole dose curve.

Assays:
[1] = qHTS for Inhibitors of the Functional Ribonucleoprotein Complex (vRNP) of Lassa (LASV) Arenavirus: LASV Primary Screen - GLuc reporter signal (AID 1347082; calls by dose curve; tested in HEK293 reporter line; note: nearly all actives have a fitted effect of over 60% in size)
[2] = qHTS for Inhibitors of the Functional Ribonucleoprotein Complex (vRNP) of Lassa (LASV) Arenavirus: Viability assay - alamar blue signal for LASV Primary Screen (AID 1347083; calls by dose curve; tested in HEK293 reporter line; note: nearly all actives have a fitted effect of over 80% in size)
[3] = qHTS for Inhibitors of the Functional Ribonucleoprotein Complex (vRNP) of Lymphocytic Choriomeningitis Arenaviruses (LCMV): Viability assay - alamar blue signal for LCMV Primary Screen (AID 1347085; calls by dose curve; tested in HEK293 reporter line; note: nearly all actives have a fitted effect of over 80% in size)
[4] = target: Nucleoprotein (Lymphocytic choriomeningitis virus (strain Armstrong)) (UniProt P09992); assay: qHTS for Inhibitors of the Functional Ribonucleoprotein Complex (vRNP) of Lymphocytic Choriomeningitis Arenaviruses (LCMV): LCMV Primary Screen - GLuc reporter signal (AID 1347086); note: nearly all actives have a fitted effect of over 70% in size

Measured: Potency
Note: series mostly up to about 57 µM.

Nucleoprotein (Lymphocytic choriomeningitis virus (strain Armstrong)), sequence (P09992 whole entry, looked up): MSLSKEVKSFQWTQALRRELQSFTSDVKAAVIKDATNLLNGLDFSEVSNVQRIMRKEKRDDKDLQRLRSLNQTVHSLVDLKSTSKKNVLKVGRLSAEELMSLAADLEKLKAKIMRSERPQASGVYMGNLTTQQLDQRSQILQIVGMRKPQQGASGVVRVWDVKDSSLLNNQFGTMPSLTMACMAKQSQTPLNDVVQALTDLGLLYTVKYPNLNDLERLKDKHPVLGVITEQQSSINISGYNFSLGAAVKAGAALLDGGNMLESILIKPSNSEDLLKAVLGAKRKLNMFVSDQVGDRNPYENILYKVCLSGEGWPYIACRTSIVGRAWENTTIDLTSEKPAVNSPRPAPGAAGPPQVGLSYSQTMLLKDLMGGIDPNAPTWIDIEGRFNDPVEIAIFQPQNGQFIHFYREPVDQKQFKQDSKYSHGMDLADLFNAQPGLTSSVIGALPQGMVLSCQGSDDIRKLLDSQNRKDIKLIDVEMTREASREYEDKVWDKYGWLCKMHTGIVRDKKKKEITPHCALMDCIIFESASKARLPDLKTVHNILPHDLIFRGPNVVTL

CCN1CCN(C(=O)N[C@H](C(=O)N[C@@H]2C(=O)N3C(C(=O)O)=C(CSc4nnnn4C)CS[C@@H]23)c2ccc(O)cc2)C(=O)C1=O
inactive: all assays above

CCCCOC(=O)C(C)OC(=O)CCC (stereo not drawn)
inactive: all assays above

CC(C)=CCC[C@](C)(O[C@@H]1O[C@H](CO)[C@@H](O)[C@H](O)[C@H]1O)[C@H]1CC[C@]2(C)[C@@H]1[C@H](O)C[C@@H]1[C@@]3(C)CC[C@H](O[C@@H]4O[C@H](CO)[C@@H](O)[C@H](O)[C@H]4O[C@@H]4O[C@H](CO)[C@@H](O)[C@H](O)[C@H]4O)C(C)(C)[C@@H]3[C@@H](O)C[C@]12C
inactive: all assays above

CO[C@H]1C=CO[C@@]2(C)Oc3c(C)c(O)c4c(O)c(c(C=NN5CCN(C)CC5)c(O)c4c3C2=O)NC(=O)C(C)=CC=C[C@H](C)[C@H](O)[C@@H](C)[C@@H](O)[C@@H](C)[C@H](OC(C)=O)[C@H]1C
inactive: all assays above

CC1(C)OC(=O)C=C[C@]2(C)[C@H]3CC[C@@]4(C)[C@H](c5ccoc5)OC(=O)[C@H]5O[C@]54[C@]3(C)C(=O)C[C@@H]12
inactive: all assays above

Oc1cc(O)cc(-c2cc3ccc(O)cc3o2)c1
inactive: all assays above

COc1cc2c(cc1OC)C1Cc3ccc(OC)c(OC)c3C[N+]1([O-])CC2 (stereo not drawn)
inactive: all assays above

COC1[C@@H](O[C@@H]2O[C@H](C)[C@@H](O[C@H]3C[C@@](C)(O)[C@H](OC(=O)CC(C)C)[C@H](C)O3)[C@H](N(C)C)[C@H]2O)[C@@H](CC=O)C[C@@H](C)[C@@H](O)/C=C/C=C/C[C@@H](C)OC(=O)C[C@H]1OC(C)=O (stereo partly drawn)
inactive: all assays above

c1ccc2c(c1)CCC[C@H]2Nc1nc2ccccc2[nH]1
inactive: all assays above

COC(C)(C)[C@@H](O)COc1c2ccoc2cc2oc(=O)ccc12
inactive: all assays above

CCC1CCC(=O)O1 (stereo not drawn)
inactive: all assays above

COc1c(OC)c(O)c2c(=O)cc(-c3c(O)cccc3O)oc2c1OC
inactive: all assays above

CC1=CC23C(=O)C(C=C(CO)[C@@H](O)[C@]2(O)[C@H]1O)[C@H]1[C@@H](C[C@H]3C)C1(C)C (stereo partly drawn)
inactive: all assays above

O=C1c2ccccc2C(=O)c2c(O)ccc(O)c21
inactive: all assays above

C=CC(C)(CCC=C(C)C)OC(=O)CC(C)C (stereo not drawn)
inactive: all assays above

CC(=O)O[C@H]1C(=O)[C@@]2(C)C([C@H](OC(=O)c3ccccc3)[C@]3(O)C[C@H](OC(=O)[C@H](O)[C@@H](NC(=O)c4ccccc4)c4ccccc4)C(C)=C1C3(C)C)[C@]1(OC(C)=O)CO[C@@H]1C[C@H]2O (stereo partly drawn)
inactive: all assays above

CCC(C)c1nccnc1OC (stereo not drawn)
inactive: all assays above

CCCCCCCCCC(=O)OCC
inactive: all assays above

C=C1C(=O)OC2C1C(OC(=O)C(C)=CC)CC(=C)C1C(O)C3OC3(C)C21O (stereo not drawn)
inactive: all assays above

CC(=O)N1CCN(c2ccc(OCc3nn(C)c(C)c3-c3cccc4c(CCCOc5cc(C)c(Cl)c(C)c5)c(C(=O)O)n(Cc5cccnc5)c34)cc2)CC1
inactive: all assays above

CC1(C)CCC[C@]2(C)[C@H]3CC(=O)O[C@]3(C)CC[C@@H]12
inactive: all assays above

CC(=O)O[C@H]1C[C@@]2(O)[C@@H](OC(=O)c3ccccc3)C3[C@@](C)([C@@H](O)C[C@H]4OC[C@@]34OC(C)=O)[C@@H](O)[C@H](OC(C)=O)C(=C1C)C2(C)C (stereo partly drawn)
inactive: all assays above

COc1cc(O)c(C(C)=O)c2c1C=CC(C)(C)O2
inactive: all assays above

COc1c2c(c(CCC(=O)O)c3c1C=CC(C)(C)O3)OC(C)(C)C=C2
inactive: all assays above

CC(C)C1C(=O)O[C@@H]2CCN3CC=C(COC(=O)[C@](C)(O)[C@]1(C)O)[C@H]23 (stereo partly drawn)
inactive: all assays above

CC1(C)CCC[C@@]2(C)CC=C(C(=O)O)[C@@H]3C[C@]312
inactive: all assays above

COC1=C(C)C(=O)O[C@]12C(=O)C(C)=C1CCCCN3[C@H]([C@@H]4C[C@H](C)C(=O)O4)CC[C@]132
inactive: all assays above

CC12CCC(=O)C=C1CCC1C2CCC2(C)C(C(=O)CO)CC(O)C12 (stereo not drawn)
inactive: all assays above

CCCCCC1CCCC(=O)O1 (stereo not drawn)
inactive: all assays above

C[N+]1([O-])[C@@H]2Cc3cc4c(cc3[C@@H]1Cc1cc3c(cc12)OCO3)OCO4 (stereo partly drawn)
inactive: all assays above

ClC1=C(Cl)[C@]2(Cl)[C@@H]3[C@@H](Cl)[C@H]4O[C@H]4[C@@H]3C1(Cl)C2(Cl)Cl
inactive: all assays above

O=C1CCC[C@H]2[C@@H]3CCCN4CCC[C@H](CN12)[C@H]34
inactive: all assays above
